Only some compounds are listed: those with a hit (about 9.4% of all), similar ones and a draw of the others.
Pf growth 96h = P. falciparum growth inhibition at 96 hour, primary screen for plastid delayed-death inhibitors; hit rate 6.9% among 320,000; P. falciparum luciferase reporter growth, 96 h; Potency, µM (titrated, usually from 28.7 µM), for the others: at the top dose activity change, negative = inhibition, actives largely listed as inhibitors; further: on the % scale 0 is the no-effect control and ±100 the full control effect
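P. falciparum expressing integrated firefly luciferase grown in erythrocytes (2% hematocrit, 0.05% parasitemia final) with compounds for 96 hours at 37 C, 5% CO2. Growth inhibition read as loss of luminescence after adding luciferase detection reagent.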
Pf growth 48h = P. falciparum growth inhibition at 48 hours (one generation); P. falciparum luciferase growth in erythrocytes, 48 h; Potency, µM (titrated, usually from 28.7 µM), inactives show at the highest dose activity change, negative = inhibition, hits mostly inhibitors; hit rate 5.9% among 310,000; AID 504832; further: on the % scale 0 is the no-effect control and ±100 the full control effect
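Luciferase-expressing parasites in RBCs, 2% Hct / 0.1% parasitemia final; RPMI 1640 + 0.5% Albumax; 37 C, 5% CO2, one generation; luminescence read-out, lower signal = inhibition.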
SARS PLpro yeast = blocks SARS-CoV papain-like protease in a yeast assay. S. cerevisiae expressing SARS-CoV PLpro, growth rescue. Potency, µM (highest dose often 32.9 µM), without a hit: at the top dose activity, positive = growth rescue, actives largely listed as activators. hit rate 0.19% among 330,000; calls by dose curve; further: 0% is about no effect; nearly all actives have a fitted effect of over 55% in size
AMA1-RON2 inh = inhibitors of Plasmodium falciparum AMA1-RON2 interaction; AlphaScreen AMA1-biotinylated RON2 peptide binding; Potency, µM (highest dose often 58.2 µM), without a hit: at the highest dose activity change, negative = inhibition, usual class: inhibitors; hit rate 0.2% among 360,000; AID 720542;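 further: 0% = vehicle wells and -100% = peptide control; nearly all actives have a fitted effect of over 45% in size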
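AMA1 (3D7) with his tag at 25 nM final met compounds first, then biotinylated RON2 peptide at 25 nM; detection used donor plus acceptor beads, 10 µg/mL apiece, read by AlphaScreen after 30 min at room temperature.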
* hit, by the source's call; ! = a repeat was not active; [ ] = remark or other dose. Unless noted, the call rests on the fitted dose curve; in most records, active means well fitted curve in the direction sought with a large enough effect; inconclusive means small, poorly fitted or top-dose-only effect, or another doubt; inactive means no such curve, though single readings can be large; an effect the other way counts as inactive or inconclusive. Potency means the concentration at half of the fitted maximal effect.

Screening C=CCn1c(SCn2nnc3ccccc3c2=O)nc2scc(-c3cccs3)c2c1=O returned Pf growth 96h 2.9µM*, Pf growth 48h 14%, SARS PLpro yeast 11% and AMA1-RON2 inh 0%.
O=C(COC(=O)c1ccccc1Nc1ccccc1)NCc1ccccc1 was read as Pf growth 96h inconclusive, Pf growth 48h inconclusive, SARS PLpro yeast -12% and AMA1-RON2 inh -1%.
`NC(N)=NN=C1CCCCCCCCCCC1` gave Pf growth 96h 3.7µM*, Pf growth 48h 10µM*, SARS PLpro yeast 1% and AMA1-RON2 inh 12%.
`CCCCn1c(N)c(C(=O)OCC2CCCO2)c2nc3ccccc3nc21` (stereo not drawn) gave Pf growth 96h 18%, Pf growth 48h 9.3µM*, SARS PLpro yeast -9% and AMA1-RON2 inh 18%.
For CSCC[C@H](NC(=O)OC(C)(C)C)c1nnc(SCC(=O)Nc2c(C)cccc2C)o1 the results were Pf growth 96h inconclusive, SARS PLpro yeast 4% and AMA1-RON2 inh 5%.
For O=C(Nc1ccccc1C(=O)NCc1cccnc1)c1ccccc1Cl the results were Pf growth 96h inconclusive, Pf growth 48h -4%, SARS PLpro yeast inconclusive and AMA1-RON2 inh -16%.
For CCc1cc2c(-c3ccccc3)cc(=O)oc2cc1OCC(C)=O the results were Pf growth 96h 13µM*, Pf growth 48h -24%, SARS PLpro yeast 0% and AMA1-RON2 inh 34%.
Screening COc1cccc(-c2nnc(SCC(=O)N(C(C)C)C(C)C)o2)c1 returned Pf growth 96h -27%, Pf growth 48h -30%, SARS PLpro yeast -6% and AMA1-RON2 inh 1%.
For Cc1cc(NC(=O)Cn2c(=O)c3c(ncn3CC(C)C)n(Cc3ccccc3)c2=O)no1 the results were Pf growth 96h 4.7µM*, Pf growth 48h 8.3µM*, SARS PLpro yeast -1% and AMA1-RON2 inh 3%.
Cc1cc(C)c(O)c(-c2cc(C(=O)Nc3cccnc3)[nH]n2)c1 was read as Pf growth 96h 2.9µM*, Pf growth 48h 2.9µM*, SARS PLpro yeast 0% and AMA1-RON2 inh 67%.
`CC(C)(C)OC(=O)N1CCC(c2c(C(=O)NCC3CCN(C4CCCC4)C3)cnn2-c2ccccc2)CC1` (stereo not drawn) gave Pf growth 96h 8%, Pf growth 48h 3.7µM*, SARS PLpro yeast 0% and AMA1-RON2 inh -18%.
For Cc1ccc(C(=O)NCCC(=O)NCc2ccco2)cc1 the results were Pf growth 96h 10µM*, Pf growth 48h 28%, SARS PLpro yeast -3% and AMA1-RON2 inh -5%.
Screening CCN(CC)S(=O)(=O)c1ccc(N2CCOCC2)c(NC(=O)C(C)(C)C)c1 returned Pf growth 96h inconclusive, Pf growth 48h 75%, SARS PLpro yeast 0% and AMA1-RON2 inh 1%.
Screening Cc1cccc(NC(=O)CCCc2ccccc2)c1C returned Pf growth 96h 35%, Pf growth 48h 9%, SARS PLpro yeast 0% and AMA1-RON2 inh -2%.
Screening OC1(c2ccc(F)cc2)CCN(Cc2cccnc2)CC1 returned Pf growth 96h inconclusive, Pf growth 48h -23%, SARS PLpro yeast -2% and AMA1-RON2 inh 3%.
`COc1ccc(OC)c(-n2nnnc2SCC(=O)Nc2ccc3c(c2)OCCO3)c1` gave Pf growth 96h 10µM*, Pf growth 48h 31%, SARS PLpro yeast -4% and AMA1-RON2 inh 0%.
COc1ccc(C(CC(=O)N2CCCC(C)C2)c2c(OC)cc(OC)c3c(-c4ccccc4)cc(=O)oc23)cc1 (stereo not drawn) was read as Pf growth 96h 12µM*, Pf growth 48h 9.3µM*, SARS PLpro yeast -3% and AMA1-RON2 inh -25%.
O=C(c1cc(-c2cccnc2)nc2ccccc12)N1CCN(S(=O)(=O)c2cccs2)CC1 was read as Pf growth 96h 13µM*, Pf growth 48h 12µM*, SARS PLpro yeast 0% and AMA1-RON2 inh 14%.
`Cc1ccc(S(=O)(=O)NCC(=O)OC(C(=O)c2ccccc2)c2ccccc2)cc1` (stereo not drawn) gave Pf growth 96h inconclusive, Pf growth 48h inconclusive, SARS PLpro yeast -4% and AMA1-RON2 inh 3.2µM*.
Screening C[C@@H]1CC[C@H]2[C@@H](C)C(=O)O[C@@H]3OC4(C)CC[C@@H]1C32OO4 (stereo partly drawn) returned Pf growth 96h 0.0027µM* and Pf growth 48h 0.0034µM*.
CC(C(=O)Nc1ccc(S(=O)(=O)N2CCOCC2)cc1)N(c1ccccc1)S(C)(=O)=O (stereo not drawn) was read as Pf growth 48h -9%, SARS PLpro yeast 3% and AMA1-RON2 inh 1%.
Screening CCOc1cccc(CN2CCN(c3cccc(C(F)(F)F)c3)CC2)c1O returned Pf growth 48h 2.3µM*, SARS PLpro yeast 1% and AMA1-RON2 inh -2%.
`O=C(O)c1ccccc1SSc1ccccc1C(=O)O` gave Pf growth 96h 21%, Pf growth 48h 20%, SARS PLpro yeast 1% and AMA1-RON2 inh 1%.
`C[C@H](NC(=O)OCc1ccccc1)C(=O)NNC(=O)[C@H](C)NC(=O)OCc1ccccc1` gave Pf growth 96h 6%, Pf growth 48h -10%, SARS PLpro yeast 0% and AMA1-RON2 inh 48%.
`CCOC(=O)/C=C/C(=O)Nc1ccc(Oc2ccccc2)cc1` gave Pf growth 96h 27%, Pf growth 48h 0%, SARS PLpro yeast -1% and AMA1-RON2 inh -13%.
Screening COc1ccc(OC)c(/C=N/Nc2cc(C)nc(N3CCOCC3)n2)c1 returned Pf growth 96h inconclusive, Pf growth 48h -7%, SARS PLpro yeast 0% and AMA1-RON2 inh 12%.
`O=C(NCC(F)(F)F)c1ccc2sc([C@H]3C[C@H](O)[C@@H](CO)O3)nc2c1` gave AMA1-RON2 inh 9%.
Screening Cc1ccc(NC(=O)c2cc([N+](=O)[O-])ccc2NCc2cccnc2)cc1 returned Pf growth 96h inconclusive, Pf growth 48h 13µM*, SARS PLpro yeast -5% and AMA1-RON2 inh -24%.
Screening Cc1onc(-c2ccccc2Cl)c1C(=O)N1CC(C)CC(C)C1 (stereo not drawn) returned Pf growth 96h 30%, Pf growth 48h -14%, SARS PLpro yeast 2% and AMA1-RON2 inh 0%.
For CSc1nc(NCCN(C)C)c2sc3nc(-c4ccco4)c4c(c3c2n1)CCC4 the results were AMA1-RON2 inh -13%.
`Cc1ccc(CNC(=O)CCCCCNc2nc(=S)[nH]c3ccccc23)cc1` gave Pf growth 96h inconclusive, Pf growth 48h inconclusive and SARS PLpro yeast 1%.
`Cc1c(O)nc(SCC(=O)Nc2ccc3c4c(cccc24)CC3)n(-c2ccccc2)c1=O` gave Pf growth 96h inconclusive, Pf growth 48h 0%, SARS PLpro yeast inconclusive and AMA1-RON2 inh 8%.
`COc1ccc(NC(=O)C2CC(c3ccc(OC)c(OC)c3)=NO2)cc1OC` (stereo not drawn) gave Pf growth 96h 13µM*, Pf growth 48h -4%, SARS PLpro yeast 4% and AMA1-RON2 inh -2%.
Screening C#CCSc1nnc(-c2ccc(C)cc2)o1 returned Pf growth 96h 1.2µM*, Pf growth 48h inactive, SARS PLpro yeast -11% and AMA1-RON2 inh -9%.

From PubChem
